This note sets out measurements from PubChem BioAssay (NCATS).

Inconclusive results are not listed. Unmarked numbers belong to inactive results. Calls of active or inactive are those of the source. Calls follow the shape of the dose curve; as a rule, active = well fitted curve in the direction sought with a large enough effect; inconclusive = small, poorly fitted or top-dose-only effect, or another doubt; inactive = no such curve, though single readings can be large; an effect the other way counts as inactive or inconclusive.

Test [1] is described as follows: Primary qHTS for inhibitors of nuclear receptor binding SET domain protein 2 (NSD2) in an isogenic RCH-ACV NSD2 p.E1099K mutant (9B) (AID 1645876).
The nature of test [2]: Primary qHTS for inhibitors of nuclear receptor binding SET domain protein 2 (NSD2) in an RCH-ACV wild type WT cells (2C) (AID 1645877). A general note: Quantitative high-throughput screening tests each substance at several concentrations.
% is scaled to controls: 0 for no effect and ±100 for the full control effect.
Also: nearly all actives have a fitted effect of over 70% in size.

In the case of `C[C@@H]1O[C@@H](O[C@H]2[C@H](O[C@H]3[C@H](O[C@H]4CC[C@@]5(C=O)C(CC[C@]6(C)C5CC=C5C7CC(C)(C)C[C@@H](O)[C@]7(C)CC[C@]56C)C4(C)C)O[C@H](C(=O)O)[C@@H](O)[C@@H]3O)OC[C@@H](O)[C@@H]2O)[C@H](O)[C@H](O)[C@H]1O` (stereo partly drawn), the activity change, negative = viability loss in test [1] is -2.85% [at 9.23 µM]. The activity change, negative = cell killing in test [2] is -3.05% [at 9.23 µM].
Take `COC(=O)C1=C[C@@H](O)[C@@H](O)[C@H](O[C@@H]2O[C@H](COC(=O)/C=C/c3ccccc3)[C@@H](O)[C@H](O)[C@H]2O)C1`: the Potency result in test [1] and in test [2] was “inactive” in each case.
In the case of `C=C1C(OC(C)=O)C(=O)C2C(C)(C)C(OC(C)=O)CCC2(C)C1CC(OC(C)=O)/C(C)=C/COC(C)=O` (stereo not drawn), the Potency result in test [1] and in test [2] was “inactive” in each case.
Consider `O=C(/C=C/c1ccc(O)cc1)OCC1=CC2OC(=O)C3=CO[C@@H](O[C@@H]4O[C@H](CO)[C@@H](O)[C@H](O)[C@H]4O)[C@H]1[C@@H]32` (stereo partly drawn), for which the Potency result in test [1] and in test [2] was “inactive” throughout.
On to `O=C(O)Cc1nn(Cc2nc3cc(C(F)(F)F)ccc3s2)c(=O)c2nccnc12`, for which the Potency entry in test [1] and in test [2] was “inactive” each time.
With `C[C@@H]1O[C@@H](O[C@H]2[C@H](O)[C@@H](O)[C@H](OC[C@H]3O[C@@H](OC(=O)[C@]45CCC(C)(C)C[C@H]4C4=CCC6[C@@]7(C)C[C@H](O)[C@H](O[C@@H]8O[C@H](CO)[C@@H](O)[C@H](O)[C@H]8O)[C@@](C)(C(=O)O)C7CC[C@@]6(C)[C@]4(C)CC5)[C@H](O[C@@H]4O[C@H](CO)[C@@H](O)[C@H](O)[C@H]4O)[C@@H](O)[C@@H]3O)O[C@@H]2CO)[C@H](O)[C@H](O)[C@H]1O` (stereo partly drawn), the activity change, negative = viability loss in test [1] is -12.2% [at 9.23 µM]. The activity change, negative = cell killing in test [2] is -0.13% [at 9.23 µM].
For the compound `C=C[C@H]1[C@H](O[C@@H]2O[C@H](CO[C@@H]3OC[C@](O)(CO)[C@H]3O)[C@@H](O)[C@H](O)[C@H]2O)OC=C2C(=O)OCC[C@H]21`, the Potency result in test [1] and in test [2] was “inactive” throughout.
With `O=C1Nc2ccc(O)cc2O[C@H]1O[C@@H]1O[C@H](CO)[C@@H](O)[C@H](O)[C@H]1O`, the Potency entry in test [1] and in test [2] was “inactive” each time.
`CC1=C(CC(=O)O)c2cc(F)ccc2C1=Cc1ccc(S(C)(=O)=O)cc1`: the Potency entry in test [1] and in test [2] was “inactive” throughout.
Turning to `CC(C(=O)O)C1CCC2(C)C3C(=O)C=C4C(CCC(=O)C4(C)C)C3(C)CCC12C` (stereo not drawn), the Potency result in test [1] and in test [2] was “inactive” in each case.
In the case of `C[C@@H]1O[C@@H](O[C@H]2[C@H](OC(=O)C34CCC(C)(C)CC3C3=CCC5C6(C)CC(O)C(O[C@@H]7O[C@H](CO)[C@@H](O)[C@H](O)[C@H]7O)C(C)(C(=O)O)C6CCC5(C)C3(CO)CC4)O[C@H](C)[C@H](O)[C@@H]2O)[C@H](O)[C@H](O)[C@H]1O[C@@H]1OC[C@@H](O)[C@H](O)[C@H]1O` (stereo partly drawn), the activity change, negative = viability loss in test [1] is 3.3% [at 9.23 µM]. The outcome in test [2] was “inactive [at 9.23 µM]”.
For the compound `C=C1CC[C@H]2[C@@](C)(CCC(O)[C@@]2(C)CO)[C@@H]1C/C=C(/C(=O)O)C(O)CO` (stereo partly drawn), the Potency result in test [1] and in test [2] was “inactive” each time.
With `COc1cc(C)c(C(=O)O[C@H]2[C@@H](O)[C@H](n3ccc(=O)[nH]c3=O)O[C@@H]2CO)c(OC)c1`, the Potency entry in test [1] and in test [2] was “inactive” each time.
For the compound `CC(C)CC(=O)O[C@@H]1OC=C(CO[C@@H]2O[C@H](CO[C@@H]3O[C@H](CO)[C@@H](O)[C@H](O)[C@H]3O)[C@@H](O)[C@H](O)[C@H]2O)[C@H]2C[C@H](O)[C@@H](CO)[C@@H]12`, the Potency entry in test [1] and in test [2] was “inactive” each time.
For the compound `C=C1CCC2C(OC(=O)C2(O)COC(C)=O)C2C(=C)C(O)CC12` (stereo not drawn), the Potency entry in test [1] and in test [2] was “inactive” in each case.
Turning to `OCC1OC(Oc2cc(O)c3c(c2)OC(c2ccc(O)cc2)C(O)C3)C(O)C1O` (stereo not drawn), the Potency result in test [1] and in test [2] was “inactive” in each case.
In the case of `N#Cc1ccnc(N2C(=O)CC[C@H]2C(=O)N(c2cncc(F)c2)[C@H](C(=O)NC2CC(F)(F)C2)c2ccccc2Cl)c1`, the Potency result in test [1] and in test [2] was “inactive” in each case.
For the compound `CC(=O)O[C@H]1CC[C@@]2(CI)C(=CC[C@@H]3[C@@H]2CC[C@]2(C)[C@@H]([C@H](C)CCCC(C)C)CC[C@@H]32)C1`, the activity change, negative = viability loss in test [1] is -4.5% [at 9.23 µM]. In test [2], the activity change, negative = cell killing is -14% [at 9.23 µM].
Turning to `COc1c2c(c(C)c3c1C(=O)OC3)O[C@@]1(C)C[C@@H](O)[C@]34O[C@](OC)(CC[C@]3(C)[C@H]1C2)OC4(C)C`, the Potency entry in test [1] and in test [2] was “inactive” throughout.
As to `COc1cc(/C=C/C(=O)OC[C@H]2O[C@H](O[C@]3(CO)O[C@H](CO)[C@@H](O)[C@@H]3O)[C@H](O)[C@@H](O)[C@@H]2O)cc(OC)c1O`, the Potency entry in test [1] and in test [2] was “inactive” each time.
As for `CC(=O)N1c2ccccc2C2(O)CC3C(=O)NC(CC(C)C)C(=O)N3C12` (stereo not drawn), the Potency entry in test [1] and in test [2] was “inactive” each time.
With `CC(=O)OCCC(C)CCC1C(C)(O)CCC2C(C)(C)CCCC21C` (stereo not drawn), the Potency entry in test [1] and in test [2] was “inactive” throughout.
Take `O=C(/C=C/c1ccc(O)cc1)OC[C@]12O[C@H]1[C@@H](O)[C@@H]1C=CO[C@@H](O[C@@H]3O[C@H](CO)[C@@H](O)[C@H](O)[C@H]3O)[C@@H]12`: the Potency entry in test [1] and in test [2] was “inactive” throughout.
On to `C=C(C(=O)O)[C@@H]1CC=C2CCC[C@H](C)[C@@]2(C)C1`, for which the Potency entry in test [1] and in test [2] was “inactive” each time.
